Compounds with a hit are over-represented: about 19% of the library has one in this group of screens.
IL1B secr inh = inhibitors of inflammasome signaling (IL-1 beta secretion); THP-1 LPS/ATP IL-1B secretion, AlphaLISA, 16 h; active compounds read low; activity change, % at 57.5 µM; 360,000 compounds, 4.7% hits; AID 743279; in the data active = activity change below about -50%; inconclusive = mostly about -30% to -49%
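Secreted IL-1B measured by AlphaLISA bead assay after 16 h compound exposure of THP-1 cells; compounds (final up to 57.5 uM) added 1 h before LPS (250 ng/mL) and ATP (1.25 mM) stimulation; lower signal means less secretion.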
TDP1 cell CPT = growth inhibition of DT40 Tdp1-/-;hTDP1 cells with camptothecin (screen for TDP1 inhibitors); chicken DT40 Tdp1-/-;hTDP1 cells + 20 nM CPT, ATP luminescence, 48 h; Potency, µM (top dose mostly 46.2 µM), usual class: inhibitors; 420,000 compounds, 12% hits; also: nearly all actives have a fitted effect of over 55% in size
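Chicken DT40 Tdp1-/- cells complemented with human TDP1, 400 cells/well, exposed to compounds plus 20 nM camptothecin for at least 48 h at 37 C; viability read as ATP content by CellTiter-Glo luminescence.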
TDP1 cell noCPT = qHTS for Inhibitors of human tyrosyl-DNA phosphodiesterase 1 (TDP1): qHTS in cells in absence of CPT; Potency, µM (series often up to 46.2 µM), actives largely listed as inhibitors; 420,000 compounds, 15% hits; AID 686978, 2013; DT40 Tdp1-/- hTDP1 cells, no CPT, ATP luminescence, 48 h; also: nearly all actives have a fitted effect of over 55% in size
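Chicken DT40 Tdp1-/- cells stably complemented with human TDP1 were seeded at 400 cells/well with DMSO in place of 20 nM camptothecin. After compound pinning, cells grew at least 48 hr at 37 °C; viability read by CellTiter-Glo luminescence.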
HT1080 IDH1KD tx = HT-1080 IDH1 knockdown cell toxicity (counter line); HT-1080 IDH1 knockdown viability, ATP luminescence, 48 h; Potency, µM (series often up to 46.1 µM), usual class: cytotoxic; 360,000 compounds, 2% hits
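Luminescent ATP read-out (CellTiter-Glo, 10 min at room temperature) after 48 h compound exposure at 37 °C gave viability of IDH1-knockdown HT-1080 cells. Activity was normalised to DMSO and cell-free wells, then fitted as concentration-response curves.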
HT1080NT lethal = kills 2HG-producing HT-1080-NT fibrosarcoma cells; AID 686970; HT-1080-NT fibrosarcoma viability, CellTiter-Glo ATP luminescence, 48 h; Potency, µM (top dose mostly 46.1 µM), hits mostly cytotoxic; 360,000 compounds, 1.6% hits;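 also: NT is the 2HG producing partner of a matched IDH1 knockdown line; nearly all actives have a fitted effect of over 55% in size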
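750 cells/well, RPMI + 5% FBS; 2 h settle, compound pin-transfer, 48 h at 37 degrees C. CellTiter-Glo 10 min RT, luminescence. Normalized to DMSO and media-only wells.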
Each line names hits and unclear results; the compound was inactive in the other large screens. Unless noted, calls follow the shape of the dose curve; as a rule, active = well fitted curve in the direction sought with a large enough effect; inconclusive = small, poorly fitted or top-dose-only effect, or another doubt; inactive = no such curve, though single readings can be large; an effect the other way counts as inactive or inconclusive.

Cc1nc2c(OCCC3CCCCC3)cccn2c1N(C)C(=O)CCC1CCCC1	IL1B secr inh -53, TDP1 cell CPT inconclusive, TDP1 cell noCPT 16µM, HT1080 IDH1KD tx inconclusive, HT1080NT lethal inconclusive
CCOc1cccc2sc(N(CCN(C)C)C(=O)CCS(=O)(=O)c3ccccc3)nc12	TDP1 cell CPT inconclusive
COc1ccc(-c2cnc3c(NC=O)cc(-c4ccc(C(=O)N5CCOCC5)cc4)cn23)cc1OC	IL1B secr inh inconclusive, TDP1 cell CPT 4.1µM, TDP1 cell noCPT 3.3µM, HT1080 IDH1KD tx 21µM, HT1080NT lethal inconclusive
CC1=NN(/C(=N\c2nnc(C)s2)Nc2ccc(C)cc2)[C@H](c2ccc(C)cc2)S1	TDP1 cell CPT inconclusive, TDP1 cell noCPT inconclusive
CC(C)(C)c1ccc(NC(=O)c2cc(C3CCCN(S(=O)(=O)c4cccc5cccnc45)C3)on2)cc1 (configuration not stated)	TDP1 cell CPT 23µM, TDP1 cell noCPT 12µM, HT1080 IDH1KD tx inconclusive
COc1ccc(C2CC(c3ccccc3)=NN2S(=O)(=O)c2ccccc2)c(OC)c1 (configuration not stated)	TDP1 cell CPT inconclusive, TDP1 cell noCPT 21µM
CCOc1ccc(OCC(O)CNC2CCN(Cc3ccccc3)CC2)cc1 (configuration not stated)	IL1B secr inh inconclusive, TDP1 cell CPT 5.8µM, TDP1 cell noCPT 9.2µM, HT1080 IDH1KD tx inconclusive, HT1080NT lethal inconclusive
COCCCN1C(=O)CC(C(=O)OC)=C1C	none
COc1ccc(-c2csc(NC(=S)NC(=O)c3ccco3)n2)cc1	none
O=C(Nc1ccsc1C(=O)O)c1ccc(Cl)cc1	TDP1 cell noCPT inconclusive
COCCn1nnnc1C(c1cccs1)N1CCN(c2cc(C)ccc2C)CC1 (configuration not stated)	IL1B secr inh -53, TDP1 cell CPT inconclusive, TDP1 cell noCPT inconclusive
COc1ccc(/C=N/NC(=O)c2cccnc2)cc1CSc1nc2ccccc2s1	TDP1 cell CPT 3.7µM, TDP1 cell noCPT 2.9µM, HT1080 IDH1KD tx inconclusive, HT1080NT lethal inconclusive
Cn1c(-c2ccc(C(C)(C)C)cc2)n[nH]c1=S	TDP1 cell CPT inconclusive, TDP1 cell noCPT inconclusive
Cc1cccc(NS(=O)(=O)c2ccc(C(=O)NCC3(N4CCCCC4)CCCCC3)cc2)c1C	IL1B secr inh -52.6, TDP1 cell CPT 20.6µM, TDP1 cell noCPT 14.6µM, HT1080 IDH1KD tx inconclusive
COc1ccc(-c2oc3ccc(C)cc3c(=O)c2O)cc1OC	TDP1 cell CPT 12µM, TDP1 cell noCPT inconclusive (no result: IL1B secr inh, HT1080 IDH1KD tx, HT1080NT lethal)
CC(C)(C)c1ccc(-n2ncc3c2CCCC3NC(=O)CCCn2cncn2)cc1 (configuration not stated)	TDP1 cell CPT 13µM, TDP1 cell noCPT inconclusive
Cc1ccccc1Oc1ccc(NC(=O)C2CC=CCC2C(=O)O)cc1 (configuration not stated)	TDP1 cell CPT 14.6µM, TDP1 cell noCPT 6.51µM
O=[N+]([O-])c1cccc(-c2noc(-c3ccco3)n2)c1	none
CN(C)c1ccc(C(=O)NCC(c2cccs2)N2CCOCC2)cc1 (configuration not stated)	none
CC(C)(C)c1ccc(S(=O)(=O)NCCc2ccncc2)cc1	TDP1 cell CPT inconclusive, TDP1 cell noCPT 16.4µM
CCCCC[C@H](O)/C=C/[C@H]1C(=O)C=C[C@@H]1C/C=C\CCCC(=O)O	none (no result: IL1B secr inh, HT1080 IDH1KD tx, HT1080NT lethal)
O=C(/C=C/c1ccc(Cl)cc1)N1CCN(c2ccc([N+](=O)[O-])c(N3CCOCC3)c2)CC1	TDP1 cell CPT inconclusive, TDP1 cell noCPT inconclusive
CC(NC(=O)C1CC1)c1nnc2n1CCN(Cc1cccc(F)c1F)CC2 (configuration not stated)	none (no result: IL1B secr inh, HT1080 IDH1KD tx, HT1080NT lethal)
CCCN1CCC(=O)N([C@H](COc2ccccc2)CC(C)C)CC1	TDP1 cell CPT inconclusive, TDP1 cell noCPT inconclusive
CCc1nn(CC(=O)NCc2ccccc2Cl)c(=O)c2cccn12	none
Cc1cc2c3c(c1C)C(=O)C(=O)N3C(C)(C)CC2C (configuration not stated)	TDP1 cell noCPT inconclusive
O=C(CCS(=O)(=O)c1ccc(Cl)cc1)Nc1nnc(-c2ccco2)o1	IL1B secr inh -81, TDP1 cell CPT 9.2µM, TDP1 cell noCPT inconclusive
CCOc1ccc(NC(=O)c2cn(C)c(=O)c3cc(OC)c(OC)cc23)cc1	none (no result: IL1B secr inh, HT1080 IDH1KD tx, HT1080NT lethal)
O=C(NCc1cccnc1)c1ccc2c(c1)N(Cc1ccccc1)CCS2	TDP1 cell CPT inconclusive, TDP1 cell noCPT inconclusive
Cc1cccc(N2CCN(c3ccc4cc(S(=O)(=O)N5CCCCC5)ccc4n3)CC2)c1C	TDP1 cell CPT 11.6µM, TDP1 cell noCPT 11.6µM
Cc1ccc(CNC(=O)[C@H](C)N2C(=O)N3CCc4c([nH]c5ccccc45)[C@@]3(C)C2=O)cc1	TDP1 cell CPT inconclusive, TDP1 cell noCPT inconclusive
O=C(COC(=O)C12CC3CC(CC(C3)C1)C2)Nc1ccccc1F	none
CN(C)c1ccc(/C=N/NC(=O)c2cc(-c3ccc4c(c3)OCO4)n[nH]2)cc1	TDP1 cell CPT 18µM, TDP1 cell noCPT 21µM, HT1080 IDH1KD tx inconclusive, HT1080NT lethal 5.8µM
O=C1c2ccccc2NC(c2cccc([N+](=O)[O-])c2)N1O (configuration not stated)	TDP1 cell CPT 20.6µM, TDP1 cell noCPT inconclusive, HT1080NT lethal inconclusive
Cc1cc(NC(=O)CSc2nnc(-c3ccccc3)o2)no1	TDP1 cell CPT inconclusive, TDP1 cell noCPT 23µM
OC(COc1ccc2ccccc2c1)CN1CCCC1 (configuration not stated)	HT1080NT lethal inconclusive
Cc1cc(C)cc(N(CC(=O)NC2CCCC2)C(=O)C2(C)CC(=O)N=C3C=CC=CN32)c1 (configuration not stated)	none
CCCc1cc(C(=O)N2CCCC(N3CCN(c4ccccc4C)CC3)C2)n(C)n1 (configuration not stated)	TDP1 cell CPT 16µM, TDP1 cell noCPT inconclusive
Cc1ccc(CCNC(=O)C2CCC(=O)N(Cc3cccc(F)c3)C2)cc1 (configuration not stated)	none
Cc1ccc(S/C(=N/S(=O)(=O)c2ccc(Cl)cc2)c2ccccc2)cc1	TDP1 cell CPT 11µM, TDP1 cell noCPT 10µM (no result: IL1B secr inh, HT1080 IDH1KD tx, HT1080NT lethal)
CCOC(=O)C1=C(CS(=O)(=O)c2ccc(C)cc2)NC(=O)NC1c1ccc(C(C)C)cc1 (configuration not stated)	TDP1 cell CPT 18µM, TDP1 cell noCPT 12µM (no result: IL1B secr inh, HT1080 IDH1KD tx, HT1080NT lethal)
CSc1ccc(S(=O)(=O)NCC(=O)OCC(=O)N2CC(C)CC(C)C2)cc1[N+](=O)[O-] (configuration not stated)	none
CCCCc1ccc(S(=O)(=O)N2CCC3(CC2)OCCO3)cc1	TDP1 cell CPT inconclusive, TDP1 cell noCPT inconclusive
O=C(NCc1ccc(F)cc1)c1cc(C2CCCN(C(=O)c3ccc4ccccc4c3)C2)on1 (configuration not stated)	TDP1 cell CPT 16µM, TDP1 cell noCPT 16µM

Bioassay records deposited in PubChem BioAssay by National Center for Advancing Translational Sciences (NCATS).
